Data: PubChem BioAssay AID1851 (National Center for Advancing Translational Sciences (NCATS), 2009)
Where “and” joins values, the source holds several entries; their conditions need not be identical. Identical values can stand only once. The campaign covered roughly 16,000 compounds. About 2,600 (16%) were called active. About 20% were inconclusive and are not listed. Calls come from the whole dose curve; as a rule, active = well fitted curve in the direction sought with a large enough effect; inconclusive = small, poorly fitted or top-dose-only effect, or effect the other way; inactive = no such curve, though single readings can be large or run the other way. Only a sample is shown. The source holds several records for some structures; these can differ, active in one and inactive in another.

target: Cytochrome P450 2D6 (Homo sapiens) (UniProt P10635); experiment: Cytochrome panel assay with activity outcomes; settings: recombinant CYP, pro-luciferin dealkylation, luminescence, p450-cyp2d6; series mostly up to 57.1 µM
% is set by controls: 0 for no effect and ±100 for the full control effect.

Sequence of Cytochrome P450 2D6 (Homo sapiens) (P10635 whole entry, looked up): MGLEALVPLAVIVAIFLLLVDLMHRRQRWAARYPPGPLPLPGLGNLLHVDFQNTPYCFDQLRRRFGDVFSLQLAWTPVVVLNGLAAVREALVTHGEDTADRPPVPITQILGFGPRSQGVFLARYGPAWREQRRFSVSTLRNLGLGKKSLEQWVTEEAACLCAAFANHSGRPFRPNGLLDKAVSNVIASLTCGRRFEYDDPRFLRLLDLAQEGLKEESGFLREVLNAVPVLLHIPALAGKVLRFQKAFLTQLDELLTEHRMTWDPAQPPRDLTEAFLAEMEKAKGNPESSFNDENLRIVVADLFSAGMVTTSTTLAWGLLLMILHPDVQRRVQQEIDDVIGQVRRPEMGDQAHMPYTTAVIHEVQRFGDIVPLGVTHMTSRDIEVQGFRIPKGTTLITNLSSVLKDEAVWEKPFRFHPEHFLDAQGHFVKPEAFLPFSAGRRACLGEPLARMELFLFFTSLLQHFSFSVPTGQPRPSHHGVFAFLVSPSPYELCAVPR

Row | Compound | AC50 | activity, negative = inhibition
1 | Cc1cc(C(=O)OCC(=O)NCCC(C)C)c2ccccc2n1 | inactive | 
2 | O=C1S/C(=C/c2ccc(N3CCOCC3)o2)C(=O)N1Cc1ccc(F)cc1 | inactive | 
3 | CO/N=C\c1ccc(C(=O)N2[C@H](c3ccc(C)cc3)[C@@H](C)CC[C@H]2C(=O)OC)cc1 |  | 16% [at 11.4 µM] (inactive)
4 | Cc1cc(=O)oc(C)c1C(=O)NCc1ccccn1 | inactive | 
5 | COc1ccc2c(=O)cc(-c3ccncc3)oc2c1OC |  | 12.2% [at 11.4 µM] (inactive)
6 | Cc1cccc(CNc2nc(-c3ccoc3)nc3ccccc23)c1 | 10 µM (active) | 
7 | O=c1c(-c2ccccc2)nc2cncnc2n1-c1ccccc1 | inactive | 
8 | Cn1c(=O)c(-c2ccccc2)nc2cncnc21 | inactive | 
9 | CCOC(=O)c1c(C)[nH]c(C)c1C(=O)COC(=O)c1cccc(S(=O)(=O)N(CC)CC)c1 | 17.8 µM (active) | 
10 | COc1ccc2c3c([nH]c2c1)[C@H]1C[C@@H]2[C@@H](C[C@@H](O)[C@H](OC)[C@H]2C(=O)O)CN1CC3 |  | 7.15% [at 11.4 µM] (inactive)
11 | Cc1cccn2c(/C=N/OCc3cccc(F)c3)c(-c3ccc(Cl)cc3)nc12 | inactive | 
12 | NC1(C(=O)O)CC(C(=O)O)C1 (configuration not stated) | inactive | 
13 | COCC(=O)N1CCC2(CC1)CCN(C(=O)Nc1ccc(OC)cc1)CC2 | inactive | 
14 | c1ccc(-n2ncc3c(NCCCN4CCOCC4)ncnc32)cc1 | inactive | 
15 | Cc1cc(C(C)(C)C)c(OCCCN2CCOCC2)c(C(C)(C)C)c1 | 2 µM (active) | 
16 | CCCNC(=O)NS(=O)(=O)c1ccc(Cl)cc1 | inactive | 
17 | CCOCCCN1C(=O)CN(C2CCCCCC2)C(=O)C1c1ccc(OC)cc1 (configuration not stated) | inactive | 
18 | CC1(C)Oc2ccc(NC(=O)c3ccco3)cc2O1 | inactive | 
19 | N[C@@H](Cc1c[nH]c2ccc([N+](=O)[O-])cc12)C(=O)O |  | 4.93% [at 11.4 µM] (inactive)
20 | C=CCN=C1CC(C)(C)CC(=O)/C1=C(/O)CCC(=O)OC | inactive | 
21 | CSc1nsc(SCc2ccc(Cl)cc2)n1 | inactive | 
22 | COc1ccccc1Cn1nnc2c(=O)[nH]c(C3CCN(C(=O)c4ccc(C)cc4)CC3)nc21 | inactive | 
23 | CCOc1ccc(NC(=O)N2CCC(c3ccc(C)cc3)C2)cc1 (configuration not stated) | inactive | 
24 | Clc1ccc(/C=N/Nc2nnc(-c3ncc[nH]3)c3ccccc23)cc1 | inactive | 
25 | COc1ccc2nc(NCN3C(=O)c4ccccc4C3=O)sc2c1 |  | -19.6% [at 11.4 µM] (inactive)
26 | COc1ccc(O[C@H]2C=C[C@@H](c3ccccc3)O[C@H]2COC(=O)CC/C(C)=N\O[C@@H](C)CN2CCCc3nc(C)c(C)cc32)cc1 | 3.16 µM (active) | 

Row | Compound | AC50 | activity, negative = inhibition
27 | CCC(CC)C(=O)Nc1cccc(/C(C)=N/NC(=O)c2c(Br)cnn2C)c1 | inactive | 
28 | CCS(=O)(=O)N1CCC(C(=O)NCc2ccccc2OC)CC1 | inactive | 
29 | N#Cc1cccc(-c2cc(NCc3ccccc3)ncn2)c1 | inactive | 
30 | CCOc1ccc(-c2cc(CCCC(=O)Nc3cc(OC)ccc3OC)no2)cc1 | inactive | 
31 | CC(=O)Nc1ccc(OCC(O)Cn2c3ccccc3c3ccccc32)c(C)c1 (configuration not stated) | 14.1 µM (active) | 
32 | CN1CCN(CCCBr)CC1 |  | 3.38% [at 11.4 µM] (inactive)
33 | Cc1ccc2c(c1)N(CCC(=O)NCC1CCCO1)C(=O)CO2 (configuration not stated) | inactive | 
34 | O=C(Cn1cccc1C(=O)c1ccccc1)NCc1cccs1 | 5.01 µM (active) | 
35 | O=C(O)c1ccccc1-c1ccccc1C(=O)Nc1ccccc1 | inactive | 
36 | O=S(=O)(c1ccc(Br)cc1)N1CCN(S(=O)(=O)c2ccc(Br)cc2)CC1 |  | -1.87% [at 11.4 µM] (inactive)
37 | N#Cc1c(NC(=O)CCC(=O)O)ccc2ccccc12 |  | 7.11% [at 11.4 µM] (inactive)
38 | CC(C)c1ccc(/C(C(=O)O)=C(\O)C(=O)O)cc1 |  | 0.432% [at 11.4 µM] (inactive)
39 | Cc1ccc(C(=O)COC(=O)c2ccc3c(c2)C(=O)N(c2cccc4ncccc24)C3=O)cc1C | inactive | 
40 | CS(=O)(=O)N1CCC2(CC1)CN(c1ccc(-c3ccccc3)cc1)C2 | inactive | 
41 | COc1ncc2ncc(=O)n(Cc3cccs3)c2n1 | inactive | 
42 | C/C(=N/NC(=O)Cc1cccn1C)c1ccccc1 | inactive | 
43 | Cc1cccc(NC(=O)CCS(=O)(=O)c2cccc3nsnc23)c1C | inactive | 
44 | CCn1c(SCC(=O)Nc2sc3c(c2C#N)CCC(C(C)(C)C)C3)nnc1-c1ccco1 (configuration not stated) | inactive | 
45 | CCC1Oc2ccccc2N(CC(=O)NCCCN2CCCCC2C)C1=O (configuration not stated) | 3.16 µM (active) | 
46 | CC1(C)CC(=O)C2=C(C1)N(Cc1ccccc1)C(=O)C2(O)C(F)(F)F (configuration not stated) | inactive | 
47 | Cc1ccc(SC(C)C(=O)NCc2cccnc2)cc1 (configuration not stated) | inactive | 
48 | CCCC[C@@H]1C[C@H]1C(NC(=O)c1cccs1)c1ccc(Cl)cc1 (some centres not stated) | inactive | 
49 | CC(C)(CNC(=O)c1ccc([N+](=O)[O-])c(Cl)c1)CNC(=O)c1ccc([N+](=O)[O-])c(Cl)c1 | 3.16 µM (active) | 
50 | O=c1cc(CSc2nnc(-c3cccnc3)n2-c2ccccc2F)nc2sccn12 | inactive | 
51 | CC(=O)OC[C@H]1O[C@@H](ON=C(C)C)[C@H](OC(C)=O)[C@@H](OC(C)=O)[C@H]1OC(C)=O | 3.16 µM (active) | 
52 | CC12CS(=O)(=O)CC1SC(=S)N2c1ccccn1 (configuration not stated) | inactive | 

Row | Compound | AC50 | activity, negative = inhibition
53 | CCOC(=O)N1CCN(C(=O)c2ccc3nc(SCc4ccc(F)cc4)n(C)c3c2)CC1 | inactive | 
54 | Cc1c(C(c2cccc([N+](=O)[O-])c2O)c2c(C)n(C)n(-c3ccccc3)c2=O)c(=O)n(-c2ccccc2)n1C | inactive | 
55 | Clc1ccc(Cn2c(CN3CCCC3)nc3ccccc32)cc1 | 1.26 µM (active) and 794 nM (active) | 
56 | C[C@@H](C(=O)Nc1ccc2ccccc2c1)[C@@H]1C[C@@]1(C)[C@@H](NS(=O)(=O)c1ccc2ccccc2c1)c1ccccc1 | inactive | 
57 | Cc1cccc(C)c1NC(=O)CCN1C(=O)C2C3CCC(C3)C2C1=O (configuration not stated) | inactive | 
58 | COC(=O)C1=C(C)C(c2ccc(OC)cc2)NC(=S)N1 (configuration not stated) | inactive | 
59 | COc1ccc(-c2nc3cnc(N(C)C)nc3n(CCc3ccccc3)c2=O)cc1 | inactive | 
60 | CC1(C)CCC=[N+]1[O-] | inactive | 
61 | C/C(CCC(=O)OC[C@@H]1O[C@H](C#Cc2ccccc2)C=C[C@@H]1Oc1ccc(C)cc1)=N/OC[C@@H](O)COCc1ccco1 |  | 5.64% [at 11.4 µM] (inactive)
62 | Cc1cc2ccccc2c(=O)n1CC(=O)NCC(=O)N1CCCC1 | inactive | 
63 | COc1ccc(NC(=O)COC(=O)Cn2c(C)nc3ccccc32)cc1OC | inactive | 
64 | O=C(COc1ccc(Br)cc1)N1CCC(c2ccccc2)C1 (configuration not stated) | 17.8 µM (active) | 
65 | CC(C)CO/N=C1/C[C@@H](O)[C@@H](O)[C@@H]2[C@@H]3C(=O)N(Cc4ccc5c(c4)OCO5)C(=O)[C@H]3CC[C@@H]12 |  | -15.9% [at 11.4 µM] (inactive)
66 | FC(F)(F)c1ccccc1-c1nc(NC2CCNCC2)c2ccccc2n1 | inactive | 
67 | N#C/C(=C\c1cccs1)C(=O)NCC1CCCO1 (configuration not stated) | inactive | 
68 | Cc1nc2ccccn2c1/C(O)=C1\C(=O)C(=O)N(CCCn2ccnc2)C1c1ccncc1 (configuration not stated) | inactive | 
69 | COc1ccc(C(=O)NCc2cn3ccccc3n2)cc1 | inactive | 
70 | COC(=O)c1c(NC(=O)c2ccco2)sc2c1CCC2 | inactive | 
71 | CN(Cc1cc(Br)cc(Br)c1O)Cc1c(O)ccc2ccccc12 | 1.58 µM (active) | 
72 | CCOC(=O)c1nnc(-c2ccccc2)nc1NCc1ccccc1 | inactive | 
73 | CCCCn1c(=N)n(CC(=O)c2ccco2)c2ccccc21 | 0.708 µM (active) | 
74 | O=C(CNC(=O)c1ccco1)OC(C(=O)c1ccccc1)c1ccccc1 (configuration not stated) | inactive | 
75 | COc1ccc(OC)c(S(=O)(=O)N2CCC(C(=O)Nc3ccc(C)c(C)c3)CC2)c1 | inactive | 
76 | Cc1ccc(C)c(-c2nn(-c3cc(N4CCN(CCO)CC4)ccc3[N+](=O)[O-])c(=O)c3ccccc23)c1 | inactive | 
77 | NC(=O)c1ccc(NC(=O)C2CCCO2)cc1 (configuration not stated) | inactive | 
78 | CSc1nc(N)c2ncn([C@H]3O[C@H](COP(=O)(O)OP(=O)(O)O)[C@@H](O)[C@@H]3O)c2n1 | inactive | 

Row | Compound | AC50 | activity, negative = inhibition
79 | COCCN1C(=O)C(=O)/C(=C(/O)c2cccc(OC)c2)C1c1ccc(C)o1 (configuration not stated) | inactive | 
80 | CCCCC1(C)NC(=O)c2c(C)sc(C(=O)OCC)c2N1 (configuration not stated) | inactive | 
81 | c1ccc2c(-c3c[nH]c4ccccc34)c3ccccc3nc2c1 | 10 µM (active) | 
82 | N#Cc1c[nH]n2c(=O)c3c(nc12)CCCC3 | inactive | 
83 | O=C(O)c1ccc(OCc2ccccc2)c(Cl)c1 |  | 4.91% [at 11.4 µM] (inactive)
84 | CC1(C)C(=O)C(c2ccccc2)=C2CN3C(=O)N(CCc4ccccc4)C(=O)C3(Cc3ccc(F)cc3)C=C21 (configuration not stated) | inactive | 
85 | CC(C)C(NC(=O)C12CC3CC(CC(C3)C1)C2)C(=O)NC1=NCCS1 (configuration not stated) | inactive | 
86 | CN(CCOc1ccc(C[C@H](Nc2ccccc2C(=O)c2ccccc2)C(=O)O)cc1)c1ccccn1 | 0.0316 µM (active) | 
87 | CC(C/C=N/NC(=O)COc1cc(Cl)ccc1Cl)c1ccccc1 (configuration not stated) | 0.631 µM (active) | 
88 | O=C(CC(=O)NN=C1CCCC1)NCCc1ccccc1 | inactive | 
89 | C=C(C)CN(CC#N)CC(=C)C |  | 5.94% [at 11.4 µM] (inactive)
90 | Cc1ccccc1-c1ccc2ncnc(N3CCN(C)CC3)c2c1 | inactive | 
91 | COc1cccc(C2C(C(=O)c3cc4ccccc4o3)=C(O)C(=O)N2c2cc(C)on2)c1OC (configuration not stated) | inactive | 
92 | COC(=O)[C@@H]1CC[C@H](C)[C@@H](c2ccc(C)cc2)N1C(=O)c1ccc(/C=N\OC[C@@H]2O[C@H](c3ccccc3)C=C[C@@H]2Oc2ccc(OC)cc2)cc1 |  | 3.42% [at 11.4 µM] (inactive)
93 | COCC(=O)N1CCC[C@@]2(CCN(Cc3ccccc3OC)C2)C1 | 6.31 µM (active) | 
94 | COc1cccc(C(C#N)N2N=C(C)CC2(C)C)c1O (configuration not stated) | inactive | 
95 | CC(C)COC[C@H](CN(Cc1ccccc1)c1ccccc1)N1CCCC1 | inactive and 15.8 nM (active) | 
96 | Cc1ccccc1C(=O)Nc1ccc(C(=O)NNC(=O)CCCOc2ccc(Cl)cc2Cl)cc1 | inactive | 
97 | COC(=O)c1cc(OC)c(OC)cc1NC(=S)N1CCCCC1 | inactive | 
98 | Cc1ccc(-n2c(CCC(=O)O)ccc2-c2cccs2)cc1C | inactive | 
99 | CNc1ncnc2ccc(-c3ccccc3CN(C)C)cc12 | 10 µM (active) | 
100 | CCN1C(=O)/C(=C2\SC(=S)N(CCCOC)C2=O)c2ccccc21 | inactive | 
101 | CCCCNC(=O)CSc1nc2cc(OC)c(OC)cc2c(=O)n1Cc1ccc(OC)cc1 | inactive | 
102 | CCCC(=O)Nc1c(C)n[nH]c1C | inactive | 
